Experimental data reported in PubChem BioAssay (NCI).
This is part of a sample that, as a whole, favours compounds with a hit. Of some 83,000 tested, about 20% had one in any assay.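 Single-concentration screen, 48 h exposure, 96-well plates. Endpoint: percent growth. Below 10 = active.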 The source made the active and inactive calls.

Test system: SW-620 colon
Experiment: NCI-60 one-dose screen, 48 h (100 = growth as untreated, 0 = no growth, -100 = all killed)
Details: 10 µM
Experimental: Growth inhibition of the SW-620 human tumor cell line is measured as a screen for anti-cancer activity. Cells are grown in 96 well plates and exposed to the test compound for 48 hours. Compounds are tested at a single concentration, which is 10^-5 M for most compounds. The reported endpoint is percent growth (GI% or GIPRCNT), where numbers from 0 - 100% represent growth inhibition, and numbers from -100% - 0 represent cell death. For example, a value of 40 represents 60% growth inhibition. A value of 0 means no net growth occurred over the course of the experiment. A value of -40 indicates 40% of cells at the beginning of the experiment died by the end of the experiment. A value of -100 means all cells are dead at the end of the experiment.
NCI-60 Human Tumor Cell Lines Screen was performed using the standard one-dose NCI protocol, which is described in more detail at https://dtp.cancer.gov/discovery_development/nci-60/default.htm.
Compounds with GIPRCNT values below 10 were considered active. Activity score was based on GIPRCNT using the following formula: […]
Score is 0 for GIPRCNT values of 100 or above, 50 for GIPRCNT values of 0, and 100 for GIPRCNT values of -100.

SMILES	growth
COc1cccc2ccc(CC(O)(c3ccccc3)c3ccccc3)nc12	98.7% (inactive)
O=S(=O)(Oc1ccc(-c2ccc3sccc3c2)cc1)c1ccccc1	100% (inactive)
CC(=O)C1N=NCC1c1ccccc1 (stereo not given)	101% (inactive)
Cc1ccc(C2=NN(c3ccc(S(C)(=O)=O)cc3)C(=O)CC2)cc1	8.58% (active)
COc1cc(-c2nn(-c3cccc(NC(=O)CCN4CCN(Cc5ccccc5)CC4)c3)cc2-c2ccncc2)ccc1Cl	2.77% (active)
CN(C)CCCOc1cccc(NC2=C(Cl)C(=O)C(Nc3cccc(OCCCN(C)C)c3)=C(Cl)C2=O)c1	-61.2% (active)
N#Cc1c(-c2ccc(Cl)cc2)n(O)c2ccccc12	15.3% (inactive)
O=[N+]([O-])c1cc(Cl)cc(Cl)c1O	103% (inactive)
O=C(CCCCC(=O)Oc1c(Cl)cc(Cl)cc1[N+](=O)[O-])Oc1c(Cl)cc(Cl)cc1[N+](=O)[O-]	112% (inactive)
CC[C@@H](C(=O)[C@@H](C)[C@@H](O)[C@H](C)[C@@H]1O[C@@H]([C@@H](CC)C(=O)O)CC[C@@H]1C)C1O[C@]2(C=CC(=O)[C@]3(CC[C@@](C)([C@H]4CC[C@](O)(CC)[C@H](C)O4)O3)O2)[C@H](C)C[C@@H]1C (stereo not given in full)	35.2% (inactive)
COc1cc2cc(Oc3ccc(NC(=O)c4ccccc4)cc3)c(C)nc2cc1OC	109% (inactive)
CN1C(C(=O)Nc2ccccn2)=C(O)c2sc(Cl)cc2S1(=O)=O	95.8% (inactive)
Nc1ccc(CC[C@H]2CCC/C=C/[C@@H]3C[C@H](O)C[C@H]3[C@H](O)/C=C/C(=O)O2)cc1	-27.4% (active)
Cc1ccc2nc(Cl)c(-c3nc4ccccc4o3)cc2c1	103% (inactive)
CNC(=O)c1cn2c3c(c(N4CCN(C)CC4)c(F)cc3c1=O)OC[C@@H]2C	99.9% (inactive)
CNS(=O)(=O)Oc1ccc(-c2sc3cc(OS(=O)(=O)NC)ccc3c2C(=O)c2ccc(OCCN3CCCCC3)cc2)cc1	65.1% (inactive)
COc1ccc(-c2nn(-c3cccc(Cl)c3)cc2C=C(C#N)C#N)cc1	-2.25% (active)
Oc1ccc(-c2[nH]c3ccccc3c2-c2nc3ccccc3o2)cc1	40.9% (inactive)
COc1ccc2nc(Cl)c(Cn3nnc(Cc4ccccc4)n3)cc2c1	66.4% (inactive)
CCOS(=O)(=O)c1c(C(C)C)cc(C(C)C)cc1C(C)C	98.3% (inactive)

SMILES	growth
O=C(NCCCNS(=O)(=O)c1ccc(Cl)cc1)Nc1ccc(-n2cc(-c3ccncc3)c(-c3ccc(Cl)c(O)c3)n2)cc1	50.3% (inactive)
COc1ccccc1-n1c(-c2sc(NC(C)=O)nc2C)n[nH]c1=S	108% (inactive)
O=C(CCCSc1nc(-c2ccccc2)cc(-c2ccc(Cl)cc2)n1)NO	17.4% (inactive)
Cc1ccc(N=Nc2ccccc2)cc1	102% (inactive)
O=C(N/N=C/c1ccc(Cl)cc1)c1ccc(Cc2n[nH]c(=O)c3cccnc23)cc1	113% (inactive)
O=C(O)c1cn(C2CC2)c2cc(N3CCN(C(=O)c4cc(-c5ccc(Cl)cc5)nc5ccccc45)CC3)c(F)cc2c1=O	97.5% (inactive)
Nc1cc(-c2ccncc2)c[nH]c1=O	110% (inactive)
Nc1ccccc1NC(=O)c1ccc(CCCC(=O)Nc2ccc(C3CC3N)cc2)cc1 (stereo not given)	14.9% (inactive)
COc1cc(C2C(C#N)=C(N)Oc3cc(O)ccc32)cc(OC)c1OC (stereo not given)	21.4% (inactive)
O=C(/C=C/C=C/c1c(C2CC2)nc2ccccc2c1-c1ccc(F)cc1)c1cccs1	6.11% (active)
CC(C)(C)OC(=O)CN1CCc2c(sc3ncnc(N/N=C/c4ccccc4Br)c23)C1	60.6% (inactive)
C=CCN(CC=C)C(=O)[C@H](CC)[C@@H]1CC[C@@H](C)[C@@H]([C@H](C)[C@@H](O)[C@@H](C)C(=O)[C@H](CC)C2O[C@]3(C=CC(=O)[C@]4(CC[C@@](C)([C@H]5CC[C@](O)(CC)[C@H](C)O5)O4)O3)[C@H](C)C[C@@H]2C)O1 (stereo not given in full)	24.8% (inactive)
COC(=O)c1c[nH]c2cc(OC(C)C)c(OC(C)C)cc2c1=O	105% (inactive)
CCN1CCN(CCC(=O)Nc2cccc(-n3cc(-c4ccncc4)c(-c4ccc(Cl)c(OC)c4)n3)c2)CC1	10.3% (inactive)
C[N+]1(CCCCC[N+]2(C)CCCC2)CCCC1	98.3% (inactive)
C[C@]12CC[C@@H]3c4ccc(OS(=O)(=O)O)cc4CC[C@H]3[C@@H]1CC[C@@H]2NS(=O)(=O)c1ccc(-c2ccccc2)cc1	75.3% (inactive)
Fc1ccc2[nH]cc(-c3nc(-c4ccsc4)cs3)c2c1	94.8% (inactive)
CCOC(=O)c1sc2ncnc(Nc3ccc4c(cnn4C(=O)Nc4ccccc4)c3)c2c1C	50% (inactive)
CN(C)CCOc1cccc(NC2=C(Cl)C(=O)C(Nc3cccc(OCCN(C)C)c3)=C(Cl)C2=O)c1	-54.9% (active)
O=S(=O)(O)c1cccc(Nc2ccc3ccccc3c2)c1	93.2% (inactive)
